hcDAF12 agonist = H. contortus DAF-12 nuclear receptor activators, primary screen, cell-based, luminescence, HEK293, lit1-tk-luc reporter; 1.4% of 370,000 active; HEK293 hcDAF-12 lit1-tk-luc reporter; 0% DMSO, 100% Δ7-dafachronic acid; AID 652067, 2013; activation, % at 6.8 µM;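 active = activation above the mean of all tested compounds plus 3 SD, cut at about 5.5% in these data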;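 note: 100% = response to 3 µM Δ7-dafachronic acid high control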
AHR activator = AHR activators, primary screen, cell-based, luminescence, luciferase reporter, human; AHR-responsive luciferase reporter cells; activation, % at 5 µM; 2.5% of 320,000 active; Aryl hydrocarbon receptor (Homo sapiens), P35869; in the data active = activation above about 47%;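 note: 0% = vehicle wells and 100% = reference agonist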
ssDAF-12 act = S. stercoralis DAF-12 nuclear receptor activators, primary screen, cell-based, luminescence, HEK293, GRIP1 co-expression, lit1-tk-luc; activation, % at 6.8 µM; 1% of 370,000 active; AID 652126, 2013; Nuclear hormone receptor DAF-12 (Strongyloides stercoralis); HEK293 ssDAF-12/GRIP1 lit1-tk-luc reporter; % of 3 µM dafachronic acid response;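 active = activation above the mean over all tested compounds plus 3 SD, cut at about 0.9% in these data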;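 note: 0% = DMSO-only wells and 100% = 3 µM delta7-dafachronic acid wells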
hgDAF12 agonist = H. glycines DAF-12 receptor agonists, primary screen, cell-based, luminescence, HEK293, GAL4 fusion, UAS-luciferase; AID 687014, 2013; HEK293 GAL4-hgDAF12 UAS-luciferase reporter, agonist luminescence; normalized to butyrate control; Nuclear hormone receptor DAF-12 (Heterodera glycines), GAL4 fusion; activation, % at 6.8 µM; 1.8% of 370,000 active;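 active = activation above a cutoff set at the mean of all screened compounds plus 3 SD, cut at about 10% in these data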;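 note: 0% = DMSO wells and 100% = sodium butyrate wells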
DAX1 inh-1 = DAX1 (NR0B1) inhibitors, primary screen, cell-based, HEK293, Gal4-DAX1, luciferase luminescence | HEK293 Gal4-DAX1 luciferase reporter | inhibition, % at 6.75 µM | 0.99% of 340,000 active | AID 504766, 2011;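 active = inhibition above the mean over all tested compounds plus 3 SD, cut at about 4.2% in these data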;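 note: 0% = DAX1-transfected cells with DMSO and 100% = empty-vector control cells with DMSO; inhibition shows as a rise in luminescence from relieved DAX1 repression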
Target sequence (P51843 207-470 limits assumed): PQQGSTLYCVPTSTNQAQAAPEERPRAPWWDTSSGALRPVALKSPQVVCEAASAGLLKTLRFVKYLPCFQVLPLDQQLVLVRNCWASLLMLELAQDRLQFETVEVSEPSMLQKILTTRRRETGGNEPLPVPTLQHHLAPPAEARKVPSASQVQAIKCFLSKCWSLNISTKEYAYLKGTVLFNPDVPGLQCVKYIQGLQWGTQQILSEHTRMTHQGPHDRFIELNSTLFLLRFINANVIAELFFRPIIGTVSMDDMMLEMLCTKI
DAX1 inh-2 = DAX1 (NR0B1) inhibitors on StAR promoter, primary screen, cell-based, luminescence, SF-1 (NR5A1), full-length DAX-1. AID 652010, 2013. 1.1% of 370,000 active. inhibition, % at 6.8 µM. HEK293T StAR-luciferase reporter, SF-1/DAX-1 repression relief;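 active = inhibition above the mean over all tested compounds plus 3 SD, cut at about 3.6% in these data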;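 note: 0% = DAX-1 cells with DMSO and 100% = cells lacking DAX-1 with DMSO; higher inhibition means more luminescence from relief of DAX-1 repression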
DAX1 conf = DAX1 (NR0B1) inhibitors relieving SF-1 repression, confirmation, cell-based, luminescence, HEK293T, full-length DAX-1, SF-1 activated StAR promoter; shares compounds with DAX1 inh-2; HEK293T StAR-promoter luciferase reporter, SF-1/DAX-1 repression; inhibition, % at 6.8 µM; 87% of 2,400 active;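 active = inhibition above the average of every tested compound plus 3 SD, cut at about 3.8% in these data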;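 note: 0% = DAX-1 cells with DMSO and 100% = no DAX-1 control cells with DMSO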
SF1 mutant ctr = StAR reporter signal changes without DAX1, counter-screen for DAX1 inhibitor project, cell-based, luminescence, AF-2 mutant SF-1, transactivation | 78% of 2,400 active | inhibition, % at 6.8 µM | shares compounds with DAX1 inh-2 | HEK293 StAR-luciferase, SF-1 AF2 mutant | AID 652136, 2013;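 active = inhibition above the mean of all tested compounds plus 3 SD, cut at about 3% in these data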;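 note: 0% = DAX-1 transfected cells with DMSO and 100% = cells without DAX-1 with DMSO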
LXRb hcDAF ctr = LXR agonists, Gal4 luciferase reporter, confirmation, counter-screen for hcDAF-12 agonist project, cell-based, luminescence, HEK293, H. contortus campaign | shares compounds with hcDAF12 agonist | HEK293 Gal4-LXR tk-luc reporter, 24 h; normalized: DMSO 0%, positive control 100% | 3,400 tested, under 10 active | AID 743027, 2013 | activation, % at 6.8 µM;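 active = mean percent activation of the reporter above a cutoff set as the average over tested compounds plus their standard deviation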
hcDAF12 conf = H. contortus DAF-12 receptor agonists, confirmation, cell-based, luminescence, HEK293, lit1-tk-luc, triplicate | shares compounds with hcDAF12 agonist | HEK293 hcDAF-12 lit1-tk-luc reporter; % of Δ7-dafachronic acid response | activation, % at 6.8 µM | 61% of 3,400 active | AID 743032, 2013;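 active = mean activation across triplicate tests above the threshold derived from the earlier primary screen, cut at about 5.5% in these data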;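 note: 0% = DMSO only wells and 100% = 3 µM Δ7-dafachronic acid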
An asterisk follows results filed as active. Only some compounds are listed: those with a hit (about 5.7% of all), similar ones and a draw of the others.

Results for CN(C)CCCNc1oc(-c2ccccc2)nc1C#N ?
hcDAF12 agonist: -2; AHR activator: 1; ssDAF-12 act: -2; hgDAF12 agonist: 0; DAX1 inh-1: 1; DAX1 inh-2: 0

How did FCCCOc1ccc(CN2CCN(c3ccccc3F)CC2)cc1 do in these assays?
hcDAF12 agonist: -2; AHR activator: 0; ssDAF-12 act: -1; hgDAF12 agonist: -3; DAX1 inh-1: -1; DAX1 inh-2: 0

How did COCCN(Cc1ccccc1)C(=O)Cc1ccc(OC)c(S(=O)(=O)N2CCOCC2)c1 do in these assays?
hcDAF12 agonist: -1; AHR activator: -3; ssDAF-12 act: -1; hgDAF12 agonist: -2; DAX1 inh-1: -1; DAX1 inh-2: 0

How did N#CC1=C(N)NC(SCC(=O)c2ccc(Br)cc2)=C(C#N)C12CCCCC2 do in these assays?
hcDAF12 agonist: -1; AHR activator: 36; ssDAF-12 act: -1; hgDAF12 agonist: 1; DAX1 inh-1: -2; DAX1 inh-2: -1

How did Nc1c(Cl)ncnc1N/N=C/c1ccc(O)cc1 do in these assays?
hcDAF12 agonist: -1; AHR activator: 20; ssDAF-12 act: -1; hgDAF12 agonist: 1; DAX1 inh-1: 0; DAX1 inh-2: 0

How did O=C(/C=C/c1cccs1)N1CCc2ccccc21 do in these assays?
hcDAF12 agonist: 20*; AHR activator: 54*; ssDAF-12 act: 3.6*; hgDAF12 agonist: 28*; DAX1 inh-1: 1; DAX1 inh-2: 7.3*; DAX1 conf: 19*; SF1 mutant ctr: 8.4*; LXRb hcDAF ctr: 2; hcDAF12 conf: 21*

What do the screens show for `CC(C)c1ccccc1NC(=O)COC(=O)Cc1c[nH]c2ccccc12`?
hcDAF12 agonist: 7.9*; AHR activator: 8; ssDAF-12 act: 1.3*; hgDAF12 agonist: 3; DAX1 inh-1: 0; DAX1 inh-2: 1; LXRb hcDAF ctr: 0; hcDAF12 conf: 4

What do the screens show for `Cc1ccc(Cc2c(-c3ccccc3)nc3c(C)cc(Br)cn23)cc1`?
hcDAF12 agonist: 3; ssDAF-12 act: 0; hgDAF12 agonist: 0; DAX1 inh-2: -1

How did O=C(Cc1ccc(Br)cc1)NC1CCCCC1 do in these assays?
hcDAF12 agonist: 1; AHR activator: 7; ssDAF-12 act: -2; hgDAF12 agonist: 0; DAX1 inh-1: 1; DAX1 inh-2: 0

Results for CCc1cc(-c2ccc3c(c2)COc2c4ccccc4nn2-3)on1 ?
hcDAF12 agonist: 7.0*; AHR activator: -7; ssDAF-12 act: 0; hgDAF12 agonist: 8; DAX1 inh-1: 2; DAX1 inh-2: 4.5*; DAX1 conf: 11*; SF1 mutant ctr: 5.1*; LXRb hcDAF ctr: 2; hcDAF12 conf: 9.3*

What do the screens show for `COc1ccc(/C(N)=N/OC(=O)c2cccs2)cc1`?
hcDAF12 agonist: 10*; AHR activator: 24; ssDAF-12 act: 4.4*; hgDAF12 agonist: 12*; DAX1 inh-1: 1; DAX1 inh-2: 5.2*; DAX1 conf: 14*; SF1 mutant ctr: 9.6*; LXRb hcDAF ctr: 1; hcDAF12 conf: 4

How did c1ccc2c(c1)COc1c3cc4c(cc3nn1-2)OCO4 do in these assays?
hcDAF12 agonist: 11*; ssDAF-12 act: 1.2*; hgDAF12 agonist: 29*; DAX1 inh-1: 2; DAX1 inh-2: 8.7*; DAX1 conf: 18*; SF1 mutant ctr: 9.1*; LXRb hcDAF ctr: 1; hcDAF12 conf: 13*

Results for Cn1cc(NC(=O)Nc2ccc(C(F)(F)F)cc2)c(C(F)(F)F)n1 ?
hcDAF12 agonist: -1; AHR activator: 2; ssDAF-12 act: -2; hgDAF12 agonist: 2; DAX1 inh-1: 0; DAX1 inh-2: 0

How did O=C(O)c1cccc(N/N=C/c2cccs2)c1 do in these assays?
hcDAF12 agonist: 13*; AHR activator: -11; ssDAF-12 act: 1.5*; hgDAF12 agonist: 17*; DAX1 inh-1: -5; DAX1 inh-2: 7.2*; DAX1 conf: 14*; SF1 mutant ctr: 6.3*; LXRb hcDAF ctr: 2; hcDAF12 conf: 17*

Results for COc1ccc(-c2cc(C(=O)Nc3ccc(S(N)(=O)=O)cc3)c3ccccc3n2)cc1OC ?
hcDAF12 agonist: -3; AHR activator: 12; ssDAF-12 act: -1; hgDAF12 agonist: 1; DAX1 inh-1: -1; DAX1 inh-2: 0

What do the screens show for `CC(C)(ONC(=O)Nc1ccccc1Cl)C(=O)O`?
hcDAF12 agonist: 2; AHR activator: -1; ssDAF-12 act: -1; hgDAF12 agonist: 0; DAX1 inh-1: 3; DAX1 inh-2: 0

How did O=C(/C=C/Nc1ccc(Br)cc1F)c1ccco1 do in these assays?
hcDAF12 agonist: 14*; AHR activator: 46; ssDAF-12 act: 1.5*; hgDAF12 agonist: 23*; DAX1 inh-1: -2; DAX1 inh-2: 6.0*; DAX1 conf: 7.7*; SF1 mutant ctr: 0; LXRb hcDAF ctr: 1; hcDAF12 conf: 9.9*

Screens (PubChem)
